PolyA inhibitor: blocks polyadenylation in yeast reporter cells; S. cerevisiae SKY197-pL101 polyadenylation reporter, beta-gal luminescence; efflux-impaired pdr1/pdr3 knockout yeast; score 100 = 6 SD above DMSO; activity score, % at 12 µM; actives 0.02% (n = 300,000);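 active means lowest replicate activity score at least 50, where 100 means six control SD above control mean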;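 further: yeast exposed to compound for 9 h at 30 °C; higher score means more reporter readthrough which indicates perturbed polyadenylation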
OPRM1-OPRD1 ag: OPRM1-OPRD1 heterodimerization agonism; activation, % at 9.3 µM; P35372+P41143; cells, luminescence; AID 504326; actives 0.3% (n = 340,000)
HTR5A inv ag: HTR5A inverse agonism, opioid heterodimer counter-screen. P47898. HTR5A cell line, luminescence. inhibition, % at 9.3 µM. actives 0.083% (n = 340,000). AID 504634; in the data active means inhibition mostly above about 23%, no sharp cut-off; inactive means mostly below about 18%
Target sequence (P47898 whole entry, looked up): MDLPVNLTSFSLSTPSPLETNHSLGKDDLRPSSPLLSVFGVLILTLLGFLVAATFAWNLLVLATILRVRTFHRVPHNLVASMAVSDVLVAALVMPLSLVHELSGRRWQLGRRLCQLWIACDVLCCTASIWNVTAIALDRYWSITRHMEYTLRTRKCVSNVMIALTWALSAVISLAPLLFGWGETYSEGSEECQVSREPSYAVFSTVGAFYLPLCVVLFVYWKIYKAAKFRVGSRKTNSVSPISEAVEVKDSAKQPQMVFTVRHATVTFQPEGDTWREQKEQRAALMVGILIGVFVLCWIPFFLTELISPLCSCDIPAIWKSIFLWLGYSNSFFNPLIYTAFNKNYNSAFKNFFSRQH
HTR5A ag: HTR5A agonism, opioid heterodimer counter-screen; P47898; actives 0.61% (n = 340,000); HTR5A agonist assay, luminescence, cell-based; AID 504692; activation, % at 9.3 µM; in the data active means activation mostly above about 9.5%, no sharp cut-off; inactive means mostly below about 7.6%
NALP1 inh: blocks the NALP1 inflammasome reconstituted in yeast; S. cerevisiae NALP1/ASC/caspase-1 growth, X-gal OD620, 72 h; inhibition, % at 10 µM; actives 0.61% (n = 280,000); in the data active means inhibition mostly above about 24%, no sharp cut-off; inactive means mostly below about 32%
OPRM1-OPRD1 inv: inverse agonist of human OPRM1-OPRD1 heterodimerization. P35372+P41143. cell-based MOR-DOR heterodimer luminescence, inverse agonism. inhibition, % at 9.3 µM. actives 0.21% (n = 340,000); in the data active means inhibition above about 22%, passing the limit was not always enough
OPRM1-D1 ag cf: confirmation of human OPRM1-OPRD1 heterodimerization agonists. AID 504904. activation, % at 9.3 µM. cells, MOR-DOR heterodimerization, luminescence complementation. actives 45% (n = 830). shares compounds with OPRM1-OPRD1 ag
HTR5A ag counter: HTR5A agonism, opioid heterodimer counter-screen | shares compounds with OPRM1-OPRD1 ag | actives 8% (n = 830) | HTR5A agonist counterscreen, cell luminescence | activation, % at 9.3 µM; in the data active means activation above about 17%
Hits are given with their value; 0 = inactive; ? = inconclusive; - = no result shown. Most compounds without a hit are left out; they make up all but 1.6% or so of the library. Unless noted, no stated cut-off is given here; in the data, active means activation above about 18%; inactive means the rest.

SMILES	PolyA inhibitor	OPRM1-OPRD1 ag	HTR5A inv ag	HTR5A ag	NALP1 inh	OPRM1-OPRD1 inv	OPRM1-D1 ag cf	HTR5A ag counter
COc1ccc(C2Nc3ccccc3C(=O)N2Cc2ccco2)cc1COc1ccc([N+](=O)[O-])cc1 (stereo unspecified)	0	22	0	0	0	0	0	0
COC(=O)CCCNC(=O)c1ccc(OC2CCN(CCc3ccccc3)CC2)cc1	0	38	0	0	0	0	35	0
COc1cccc(CC2(CO)CCCN(Cc3ccccc3-c3ccco3)C2)c1 (stereo unspecified)	0	97	0	0	0	0	128	0
NC(=O)c1cc(-c2csc(NCCc3ccccc3)n2)ccc1O	0	19.1	0	0	0	0	19.7	0
C/C(Cn1nnc2ccccc21)=N\NC(=O)c1ccc(Br)cc1	0	0	0	0	0	0	-	-
CCOC(=O)N1CCN(c2c(NCCN(C)Cc3ccccc3)c(=O)c2=O)CC1	-	50	0	0	-	0	0	0
Oc1ccc(Br)cc1CNc1cccc2cccnc12	0	19	0	0	0	0	0	0
COc1ccc(/C=C/C(=O)Nc2ccc3nc4n(c(=O)c3c2)CCCC4)cc1	0	27	0	12	0	0	0	0
O=C(Nc1cccnc1)c1sc(Nc2ccccc2F)nc1-c1ccccc1	0	21	0	0	0	0	0	0
O=C(CSc1nc2nn(-c3ccccc3)c(=O)c-2c2n1CCCCC2)Nc1cccc(F)c1	-	0	0	0	-	0	-	-
COC(=O)C1CCN(Cc2cn(-c3ccccc3)nc2-c2ccc3c(c2)OCO3)CC1	0	51.0	0	0	0	0	0	0
COc1ccc(NC(=O)C(=O)NCCCO)cc1Cl	0	0	0	0	0	0	-	-
Cc1cc(NC(=O)CCCn2cc([N+](=O)[O-])cn2)n(Cc2ccc(F)cc2)n1	0	0	0	0	0	0	-	-
Cn1nc(-c2ccccn2)nc2c(=O)n(C)c(=O)nc1-2	?	41	0	0	-	0	28	0
c1ccc(Cn2ncc3c(N4CCOCC4)ncnc32)cc1	0	0	0	0	0	0	-	-
COc1ccc(C(CNC(=O)CSc2ccccc2C)N(C)C)cc1 (stereo unspecified)	0	115.2	0	0	0	0	112.1	0
CCC(=O)NC1(C(F)(F)F)C(=O)Nc2c1c(=O)[nH]c(=O)n2CC(C)C (stereo unspecified)	0	0	0	0	0	0	-	-
CC(NCc1cc(Br)ccc1OCC(=O)NCc1ccccc1)c1ccccc1 (stereo unspecified)	0	33	0	0	0	0	19	0
CCOC(=O)C1(CC2CCCCO2)CCN(Cc2ccccc2-c2ccco2)CC1 (stereo unspecified)	0	379	0	0	0	0	0	0
COc1ccc(C(CNC(=O)C(Cc2ccccc2)NC(N)=O)N(C)C)cc1 (stereo unspecified)	0	23.5	0	0	0	0	268.5	0
Cc1ccccc1OCC(O)Cn1c(=N)n(Cc2ccccc2)c2ccccc21 (stereo unspecified)	0	31	0	0	-	0	53	0
CCN1CCN(Cc2ccc(NC(=O)c3ccc(C)c(NC(=O)c4c[nH]c5cc(C(F)(F)F)ccc5c4=O)c3)cc2C(F)(F)F)CC1	0	47	0	0	-	0	39	0
Cc1ccc(Cl)cc1NC(=O)CNCC(c1ccccc1)N(C)C (stereo unspecified)	0	50	0	0	0	0	76	0
CCN(Cc1ccccc1)S(=O)(=O)c1ccc(C(=O)N(CCCN(C)C)c2nc3ccc(F)cc3s2)cc1	0	412.5	0	0	0	0	0	0
CC(=O)C1CCC2C3CC=C4CC(SC(=N)N)CCC4(C)C3CCC12C (stereo unspecified)	-	42	0	0	-	0	79	0
SMILES	PolyA inhibitor	OPRM1-OPRD1 ag	HTR5A inv ag	HTR5A ag	NALP1 inh	OPRM1-OPRD1 inv	OPRM1-D1 ag cf	HTR5A ag counter
CC1CCN(c2ccc(/C=C(\C#N)c3nn(-c4ccccc4)c(N)c3C#N)cc2[N+](=O)[O-])CC1	0	0	0	0	0	0	-	-
CN(C)CCCN(C(=O)c1ccc(S(=O)(=O)N(C)Cc2ccccc2)cc1)c1nc2c(F)cccc2s1	0	47.1	0	0	0	0	107.7	0
Cc1cccn2c(=O)c3cc(C(=O)NCc4ccc(F)cc4)c(=N)n(CC4CCCO4)c3nc12 (stereo unspecified)	0	0	0	0	0	0	-	-
Cc1ccc(S(=O)(=O)N2[C@@H](c3ccc(C(C)(C)C)cc3)C(C(=O)O)=CC[C@H]2c2cccs2)cc1	-	26.5	0	0	-	0	23.9	0
O=C(NCCc1c[nH]c2ccccc12)C(=O)NCC1OCCN1S(=O)(=O)c1ccc(Cl)cc1 (stereo unspecified)	0	0	0	0	0	0	-	-
CN(C)CCCN(C(=O)c1ccc(S(=O)(=O)N(C)C2CCCCC2)cc1)c1nc2ccc(Br)cc2s1	0	0	0	0	0	0	-	-
CCc1ccc(-n2c(C)n[nH]c2=S)cc1	0	0	0	0	0	0	-	-
Cc1ccc(OC(C)C(=O)Nc2ccc(S(=O)(=O)N3CCOCC3)cc2)cc1 (stereo unspecified)	0	0	0	0	0	0	-	-
CCOc1ccccc1C(=O)Oc1cc(C)[nH]c(=O)c1[N+](=O)[O-]	0	0	0	0	0	0	-	-
CCOc1ccc(C(=O)NCC(=O)Nc2ccc3c(c2)OCO3)cc1OCC	-	0	0	0	-	0	-	-
CCOC(=O)C1(CCOc2ccccc2)CCN(Cc2ccc(OC)cc2)CC1	0	224.2	0	0	-	0	0	0
COc1ccc(CCNS(=O)(=O)c2ccc(-n3cnnn3)cc2)cc1OC	0	0	0	0	0	0	-	-
O=S(=O)(/N=C(/c1ccccc1)N1CCOCC1)c1ccc(F)cc1	0	0	0	0	0	0	-	-
COc1ccc(NC(=O)COC(=O)c2cc(OC)c(OC)cc2NC(=O)c2ccco2)cc1OC	0	23	0	0	0	0	0	0
N=c1sccn1CC(=O)Nc1ccccc1Cc1ccccc1	0	0	0	0	0	0	-	-
COc1ccccc1N1CCN(c2ccc([N+](=O)[O-])cc2Cl)CC1	0	0	0	0	-	0	-	-
CC(C)[C@H](NC(=O)c1ccccc1Cl)C(=O)OCC(=O)NC(=O)NCc1ccco1	-	314	0	0	-	0	0	0
CCOc1cc(CNc2ccccc2)cc(Br)c1OCC(=O)NC(C)(C)C	0	0	0	0	0	0	-	-
O=C(NCc1ccco1)c1ccc(Br)s1	0	0	0	0	0	0	-	-
